For 18 molecules, outcome results are on record in PubChem BioAssay (EPA / NIEHS).

Molecules are shown by their SMILES. Records with an inconclusive call do not appear. Calls of active or inactive are those of the source. Rule for the calls: active = hit-call score of the fitted dose curve at least 0.9, where 1 is the maximum; inconclusive = response in the unintended direction; inactive = score below 0.9.

Read-out in this assay: organic anion transporter (SLCO1B1), SLCO1B1 (gene 10599)
Put plainly: CLD_SLCO1B1_48hr: CellzDirect (CLD) Gene Expression Assay for organic anion transporter (SLCO1B1) at 48 hours (AID 2283707). The procedure: CLD_48hr is a cell-based, multiplexed-readout assay that uses hepatocyte, a human liver primary cell, with measurements taken at 48 hours after chemical dosing in a 96-well plate.CLD_SLCO1B1_48hr is one of 16 assay component(s) measured or calculated from the CLD_48hr assay. It is designed to make measurements of mRNA induction, a form of inducible reporter, as detected with chemiluminescence signals by Quantitative Nuclease Protection Assay (qNPA) technology.Data from the assay component CLD_SLCO1B1_48hr was analyzed at the endpoint, CLD_SLCO1B1_48hr, in the positive analysis fitting direction relative to DMSO as the negative control and baseline of activity. Using a type of inducible reporter, gain-of-signal activity can be used to understand changes in the reporter gene as they relate to the gene SLCO1B1. Furthermore, this assay endpoint can be referred to as a primary readout. To generalize the intended target to other relatable targets, this assay endpoint is annotated to the transporter intended target family, where subfamily is organic anion transporter.
Human hepatocyte cultures were treated daily for two consecutive days with fresh dosing solutions containing appropriate concentrations of the 320 ToxCast chemicals (chemical identities were blinded to CellzDirect and other ToxCast collaborators), vehicle control (0.2% DMSO), and positive control inducers as summarized in Table 1. Due to the large number of treatment groups and chemicals examined, the ToxCast chemicals were divided into two groups (spanning two independent cultures of hepatocytes from separate donor preparations (Hu778: ToxCast plates 1 and 2; Hu776: ToxCast plates 3 and 4). Each preparation of human hepatocyte cultures was treated with respective vehicle control, medium only control, set of six positive controls/reference chemicals for the five hepatic receptor pathways, and a subset of eight of the ToxCast chemicals (indoxacarb, pyrithiobac-sodium, norflurazon, cyhalofop-butyl, methomyl, thiram, acetochlor, and propiconazole). These replicate data, coupled with internal replicates designed within the blinded ToxCast chemical library, provided additional data to evaluate interindividual differences between hepatocyte preparations and their potential impact on chemical profiles.Cell morphology and integrity were evaluated using phase-contrast microscopy as an indicator of hepatocyte cell health (Tyson & Green, 1987). Cultures for each treatment group (i.e., media, vehicle [0.2% DMSO], positive control inducers [multiple concentrations], and the ToxCast chemicals [multiple concentrations]) were observed and cell morphology was assessed relative to vehicle control cultures at each harvest time point (0, 6, 24, or 48 h). […] Images were evaluated at the conclusion of the study to assess changes in cell integrity and account for the effects of chemical exposure on uncharacteristic changes in concentration-dependent gene expression profiles. The results from these determinations of apparent cytotoxicity were annotated (yes/no) alongside the corresponding qNPA data for reference.At the conclusion of each treatment period, hepatocyte cultures (96-well) were washed with 1 volume of HBSS, lysed by addition of 25 ul ArrayPlate lysis buffer (HTG, Tucson, AZ), and 70 ul/well of Denaturation Oil, denatured by incubation at 95C for 10 min, and frozen at approximately -70C until analysis by nuclease protection assay (qNPA) (Roberts et al., 2007). For qNPA analysis, cell lysates were thawed at 50C for approximately 30 min, qNPA probes were added, and samples were incubated at 95C for 10 min to begin the detection process by denaturing the target RNA, dissociating the duplexes and secondary structure hybridization. At the conclusion of the hybridization period, S1 nuclease reagent was added to each sample to digest all nonprotected nucleotides at 50C for 60-90 min. […]
Regarding `CCCCOC(=O)c1ccccc1C(=O)OCCCC`, the molecule was classed as inactive.
For `COc1nc(NC(C)C)nc(NC(C)C)n1` the value was “inactive”; for `COC(=O)N(OC)c1ccccc1COc1ccn(-c2ccc(Cl)cc2)n1`, “inactive”; for `COP(=S)(OC)Oc1nc(Cl)c(Cl)cc1Cl`, “inactive”.
In the case of `CCNc1nc(Cl)nc(NCC)n1` it was “inactive”.
In the case of `COc1nc(C)nc(NC(=O)NS(=O)(=O)c2ccccc2Cl)n1`, the result was inactive.
`CS/C(C)=N/OC(=O)N(C)SN(C)C(=O)O/N=C(\C)SC`: the call was inactive.
For `Oc1ccccc1-c1ccccc1` the value was “inactive”; for `COC(=O)C(C)Oc1ccc(Oc2ccc(Cl)cc2Cl)cc1` (stereo not drawn), “inactive”.
Consider `COP(N)(=O)SC` (stereo not drawn), for which the molecule was called inactive.
In the case of `CCNc1nc(Cl)nc(NC(C)C)n1` it was “inactive”; in that of `COc1cnc(OC)n2nc(NS(=O)(=O)c3c(OCC(F)F)cccc3C(F)(F)F)nc12`, “inactive”.
For `CC(C)(C)c1ccc(CSc2cnn(C(C)(C)C)c(=O)c2Cl)cc1` the value was “inactive”.
Consider `COc1nc(C)nc(NC(=O)NS(=O)(=O)c2ccccc2CCC(F)(F)F)n1`, for which the molecule was called inactive.
For the molecule `CCCN(CCC)c1c([N+](=O)[O-])cc(S(N)(=O)=O)cc1[N+](=O)[O-]`, the molecule was classed as inactive.
In the case of `Fc1ccc(Oc2ccnc3cc(Cl)cc(Cl)c23)cc1` it was “inactive”.
In the case of `COC(=O)c1ccccc1C(=O)OC` it was “inactive”; in that of `O=C(O)c1nc(Cl)ccc1Cl`, “inactive”.
